Values joined by “and” are separate entries in the source; they are usually repeats but may differ in a detail not shown here. Equal entries are not always repeated. The campaign covered roughly 5,500 compounds. About 2,000 (36%) were called active. About 18% were inconclusive and are not listed. Rule as the data show it: active = normalized growth mostly below about 0.91 (no sharp cut-off); inconclusive = no clear call, values can overlap the other calls; inactive = mostly above about 0.92. This is one part of the list.
Experiment: chemical genetic growth profiling, strain panel (AID 1159580);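 also: tested at 20 µM; growth read once vehicle control cultures reached saturation at 30 °C; 1 = growth at the plate median or of vehicle wells; lower values mean less growth of the strain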
Details: S. cerevisiae deletion strains, growth OD

Measured: normalized growth

CCc1cc(C(N)=S)ccn1
inactive: locus YAL021C, strain ccr4, hits give low values 1 | locus YAL026C, strain drs2, hits give low values 1 | locus YAL030W, strain snc1, hits give low values 0.994 | locus YBL061C, strain skt5, hits give low values 1.01 | locus YBR009C, strain hhf1, hits give low values 1 | locus YBR021W, strain FUR4, hits give low values 1.06 | locus YBR023C, strain chs3, hits give low values 1.02 | locus YBR171W, strain sec66, hits give low values 1 | locus YBR229C, strain ROT2, hits give low values 0.953 | locus YBR231C, strain swc5, hits give low values 1.04 | locus YBR279W, strain paf1, hits give low values 1 | locus YCL011C, strain gbp2, hits give low values 1.01 | locus YCL016C, strain dcc1, hits give low values 1 | locus YCL061C, strain MRC1, hits give low values 1.01 | locus YCL069W, strain vba3, hits give low values 0.991 | locus YCR088W, strain abp1, hits give low values 1 | locus YDL005C, strain med2, hits give low values 1 | locus YDL035C, strain GPR1, hits give low values 1.01 | locus YDL040C, strain nat1, hits give low values 0.998 | locus YDL074C, strain BRE1, hits give low values 0.991 | locus YDL101C, strain DUN1, hits give low values 0.981 | locus YDL134C, strain PPH21, hits give low values 0.985 | locus YDL185W, strain tfp1, hits give low values 0.976 | locus YDL192W, strain arf1, hits give low values 0.981 | locus YDR001C, strain nth1, hits give low values 1 | locus YDR069C, strain doa4, hits give low values 0.978 | locus YDR101C, strain arx1, hits give low values 0.93 | locus YDR137W, strain rgp1, hits give low values 1.02 | locus YDR150W, strain NUM1, hits give low values 0.983 | locus YDR159W, strain sac3, hits give low values 0.953 | locus YDR162C, strain NBP2, hits give low values 1 | locus YDR195W, strain ref2 0.979 | locus YDR297W, strain sur2, hits give low values 1 | locus YDR318W, strain mcm21, hits give low values 1 | locus YDR334W, strain swr1, hits give low values 1.01 | locus YDR335W, strain msn5, hits give low values 0.996 | locus YDR388W, hits give low values 0.995 | locus YDR392W, strain spt3, hits give low values 0.938 | locus YDR502C, strain sam2, hits give low values 0.98 | locus YEL003W, strain gim4, hits give low values 0.998 | locus YEL037C, strain rad23, hits give low values 0.999 | locus YEL061C, strain CIN8 (second series), hits give low values 0.994 | locus YEL061C, strain CIN8, hits give low values 0.959 | locus YER015W, strain faa2, hits give low values 1.01 | locus YER016W, strain bim1, hits give low values 0.957 | locus YER110C, hits give low values 0.98 | locus YER111C, strain swi4, hits give low values 0.996 | locus YER155C, strain BEM2 (second series), hits give low values 0.943 | locus YER155C, strain BEM2, hits give low values 0.99 | locus YER167W, strain BCK2, hits give low values 0.994 | locus YFR010W, strain ubp6, hits give low values 1 | locus YGL078C, strain dbp3, hits give low values 0.986 | locus YGL086W, strain mad1, hits give low values 0.964 | locus YGL167C, strain pmr1, hits give low values 1 | locus YGL173C, strain kem1, hits give low values 0.995 | locus YGL227W, strain vid30, hits give low values 1.01 | locus YGL240W, strain doc1, hits give low values 0.978 | locus YGL248W, strain PDE1, hits give low values 0.989 | locus YGL253W, strain hxk2, hits give low values 1.01 | locus YGR135W, strain pre9, hits give low values 1.05 | locus YGR252W, strain gcn5, hits give low values 1.14 | locus YHR013C, strain ard1, hits give low values 1.05 | locus YHR027C, strain rpn1, hits give low values 1.01 | locus YHR030C, strain SLT2, hits give low values 0.997 and 1.11 | locus YHR079C, strain IRE1 (second series), hits give low values 0.993 | locus YHR079C, strain IRE1, hits give low values 1.08 | locus YHR094C, strain hxt1, hits give low values 0.987 | locus YHR129C, strain ARP1, hits give low values 0.991 | locus YHR142W, strain chs7, hits give low values 1.02 | locus YHR200W, strain rpn10, hits give low values 0.98 | locus YIL066C, strain RNR3, hits give low values 0.965 | locus YIL073C, strain SPO22, hits give low values 1.08 | locus YIL125W, strain kgd1, hits give low values 0.981 | locus YIR030C, strain dcg1, hits give low values 0.99 | locus YJL092W, strain hpr5, hits give low values 1.01 | locus YJL095W, strain BCK1 (second series), hits give low values 1 | locus YJL095W, strain BCK1, hits give low values 0.964 and 1.07 | locus YJL115W, strain asf1, hits give low values 1.01 | locus YJL129C, strain trk1, hits give low values 1.03 | locus YJL134W, strain LCB3, hits give low values 0.991 | locus YJL154C, strain vps35, hits give low values 0.995 | locus YJL164C, strain tpk1, hits give low values 1.02 | locus YJL166W, strain qcr8, hits give low values 1.04 | locus YJL168C, strain set2, hits give low values 0.991 | locus YJL187C, strain SWE1 (second series), hits give low values 0.941 | locus YJL187C, strain SWE1, hits give low values 1.01 | locus YJR043C, strain POL32, hits give low values 0.983

From PubChem BioAssay AID1159580 (chemical genetic matrix, 2015)
